Only some compounds are listed: those with a hit (about 6.9% of all), similar ones and a draw of the others.
HP1b binding inh: HP1-beta chromodomain-methylated histone interaction inhibition; actives 0.56% (n = 390,000); AlphaScreen HP1-beta / biotin-H3K9me3 peptide binding; Potency, µM (doses to about 114 µM), without a hit: at the top dose activity change, negative = inhibition, most hits filed as inhibitors; AID 540317; also: nearly all actives have a fitted effect of over 70% in size
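HP1-beta protein (50 nM final) preincubated 30 min at room temperature with biotinylated H3(1-18)K9me3 peptide (50 nM) in PBS pH 7.4, 0.01% Tween-20, then compound added for 30 min. AlphaScreen streptavidin donor/nickel chelate acceptor beads (10 ug/mL final), 30 min dark, luminescence read.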
JMJD2A Tudor inh: blocks the human JMJD2A Tudor domain. AlphaScreen JMJD2A-Tudor / H3K4me3 peptide binding. Potency, µM (doses to about 114 µM), for inactives: at the highest dose activity change, negative = inhibition, most hits filed as inhibitors. O75164. AID 504339. actives 4.4% (n = 390,000); also: % is scaled to controls: 0 for no effect and ±100 for the full control effect; nearly all actives have a fitted effect of over 50% in size
PLK1 PBD inh: PLK1 (human) polo-box domain binding inhibition | Plk1 PBD binding of FITC phosphopeptide, fluorescence polarization | Potency, µM, for the others: max response, negative = inhibition, actives largely listed as inhibitors | actives 2.8% (n = 360,000); also: series mostly up to about 57 µM; % is scaled to controls: 0 for no effect and ±100 for the full control effect; nearly all actives have a fitted effect of over 65% in size
L3MBTL1 inh: blocks human L3MBTL1. Potency, µM (series often up to 57.1 µM), for the others: at the top dose activity, negative = inhibition, usual class: inhibitors. actives 0.66% (n = 230,000). AlphaScreen L3MBTL1–H3K9me1 peptide binding; also: % is scaled to controls: 0 for no effect and ±100 for the full control effect; nearly all actives have a fitted effect of over 60% in size
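Read-out is AlphaScreen signal from streptavidin donor and nickel chelate acceptor beads (10 ug/mL final each) bridging L3MBTL1 (50 nM) and biotinylated K9-monomethylated H3(1-15) peptide (75 nM), after 30 min compound exposure at room temperature.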
VDR inh: inhibitors of human vitamin D receptor | VDR-SRC2-3 peptide fluorescence polarization, 2 h | Potency, µM, inactives show max response, negative = inhibition, actives largely listed as inhibitors | actives 0.93% (n = 400,000); also: % is scaled to controls: 0 for no effect and ±100 for the full control effect
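After 23 nl compound addition and a short centrifugation, plates sat for 2 hours at ambient temperature; polarization of fluorescence then indicated loss of VDR binding to peptide SRC2-3.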
BAZ2B block: BAZ2B (human) inhibition | Q9UIF8 | AlphaScreen BAZ2B-H3K14Ac peptide displacement | Potency, µM (doses to about 114 µM), inactives show at the highest dose activity change, negative = inhibition, hits mostly inhibitors | actives 4.4% (n = 360,000); also: % is scaled to controls: 0 for no effect and ±100 for the full control effect; nearly all actives have a fitted effect of over 60% in size
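AlphaScreen luminescence quantifies BAZ2B engagement of H3K14Ac peptide; the protein and biotinylated peptide are both at 50 nM final, buffer PBS pH 7.4 with 0.01% Tween-20, all steps at room temperature.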
* marks the source's active call; other numbers are inactive results; ? = inconclusive; . = no result shown; [ ] = dose if it differs, or a comment. Calls follow the shape of the dose curve; as a rule, active = well fitted curve in the direction sought with a large enough effect; inconclusive = small, poorly fitted or top-dose-only effect, or another doubt; inactive = no such curve, though single readings can be large; an effect the other way counts as inactive or inconclusive. Potency is read from the fitted curve at half-maximal effect.

SMILES | HP1b binding inh | JMJD2A Tudor inh | PLK1 PBD inh | L3MBTL1 inh | VDR inh | BAZ2B block
Cc1cccc(NC(=O)CSc2nc(-c3cccs3)nc3cc(=O)[nH]n23)c1 | ? | ? | . | . | 14% | 79µM*
COc1cc(OC)cc(C(=O)N2CCN(C3CCN(Cc4ccccc4)CC3)CC2)c1 | ? | 1.1µM* | 2% | . | 15% | 14µM*
CC(C)n1c(=O)c2c(O)cc(=O)oc2c2ccccc21 | 2% | 50µM* | -3% | -13% | 13% | -2%
CC1=NN(C(=O)c2ccccc2)C(O)(c2ccc(Br)cc2)C1 (stereo unspecified) | 11% | -23% | -6% | -8% | 10% | ?
O=C1CCNc2ccc(-c3ccccc3)cc21 | 110% | 8% | 9.5µM* | 21% | -21% | 25%
COc1ccccc1NC(=O)C1CCN(S(=O)(=O)c2ccc3c(c2)oc(=O)n3C)CC1 | 20% | -18% | . | . | 8% | -2%
CCOC(=O)CC(=O)CSCC(=O)Nc1ccc(C)cc1 | 22% | -10% | ? | -2%[11.4 µM] | ? | 2%
COc1cc(C(O)P(=O)(OCC(C)C)OCC(C)C)cc(OC)c1OC (stereo unspecified) | 7% | -1%[11.4 µM] | 12µM* | -5% | -8% | -3%
Cc1ccc(NC(=O)C(C)C(=O)Nc2ccc(C)cc2)cc1 | 49% | 0% | 1% | . | 2% | .
CCOC(=O)c1cnc2ccc(OC)cc2c1Nc1ccc(N2CCN(C)CC2)cc1 | -32%[57 µM] | 32µM* | 6.7µM* | . | -4% | 35µM*
O=C(Cn1cnc2ccccc2c1=O)c1ccccc1 | 37% | -1% | -1% | 4% | 3% | 5%
COc1ccc(NC(=O)CN(C)CC(=O)Nc2ccc(N3CCOCC3)cc2)c([N+](=O)[O-])c1 | -7% | ? | 2% | . | 16% | 45µM*
COc1ccc(NC(=O)CCc2nnc3ccc(NCc4ccco4)nn23)cc1 | 21% | -28% | -7% | . | -13% | -30%
COc1ccc(N2CCN(C(CNS(=O)(=O)c3ccccc3)c3ccccc3)CC2)cc1 (stereo unspecified) | ? | 16µM* | -6% | . | 3% | 25µM*
COc1cc(/C=N/n2c(C3CCCCC3)n[nH]c2=S)cc(OC)c1O | ? | 2.8µM* | -26% | . | -12% | -18%
CCc1cccc(C)c1NC(=O)c1cc(S(=O)(=O)N2CCN(c3ccccc3)CC2)ccc1F | 26% | -7% | . | . | 17% | 5%
CC(=NNC(=S)N1CCN(c2ccccn2)CC1)c1ccccn1 | ? | 56µM* | ? | . | ? | .
Oc1ccc(C[C@H]2CNC(=S)N2CC2CCCN2C[C@H](Cc2ccc(O)cc2)N2C[C@H](Cc3ccccc3)N(CC3CCCCC3)C2=S)cc1 (stereo partly specified) | 33% | ? | -4% | . | -7% | .
O=C(Cn1cc(C(=O)c2cccs2)c2ccccc21)Nc1ccc(Br)cc1 | 9% | -5% | . | . | -20% | -4%
C/C(=N\NC(=O)c1ccncc1)c1cccnc1 | 21% | -2% | -2% | . | 8% | ?
O=C(CCn1cncn1)N1CCN(S(=O)(=O)c2ccc(Cl)cc2)CC1 | 18% | -7% | 0% | . | -11% | 12%
CCOC(=O)c1cnc2c(C)cccc2c1Nc1ccc(N2CCOCC2)cc1 | . | . | . | ? | . | 14µM*
CCOc1ccc(CCNC(=O)CCC(=O)N2CCOc3ccccc32)cc1OCC | 5% | -19% | -7% | 6% | 6% | 13%
COc1ccc(OC)c(N)c1 | ? | ? | -21% | -18% | ? | 50µM*
CC(NCCC1(Cc2ccccc2Cl)CCOC(C)(C)C1)c1cccs1 (stereo unspecified) | 22% | 6% | -9% | 44% | 15% | -3%
SMILES | HP1b binding inh | JMJD2A Tudor inh | PLK1 PBD inh | L3MBTL1 inh | VDR inh | BAZ2B block
COc1ccc(OC)c2[nH]c(C(=O)O)cc12 | -6% | 89µM* | -9% | -8% | -21% | -1%
C#CCOCCOCCOCCNc1nc(N2CCN(C(=O)[C@H]([C@@H](C)CC)n3cc([C@@H](N)CO)nn3)CC2)nc(N2CCN(C(=O)[C@H](Cc3cc4ccccc4[nH]3)n3cc([C@@H](N)C(C)CC)nn3)CC2)n1 (stereo partly specified) | . | . | . | -22% | . | 50µM*
CC(C)N1CCc2c(sc(NC(=O)c3ccc(C(=O)c4ccccc4)cc3)c2C(N)=O)C1 | -19% | 56µM* | -4% | . | 9% | ?
COc1cc(C(=O)Nc2cc(C)ccc2OCc2cc(=O)n3c(C)csc3n2)cc(OC)c1OC | 16%[57 µM] | -31% | . | . | -1% | 8%
O=c1oc2ccccc2cc1-c1cn2ccccc2n1 | 42% | -8% | 2% | 1% | 2% | 3%
COc1ccc2ccccc2c1-c1sc(Nc2ccccc2)n[n+]1-c1ccc(F)cc1 | ? | 40µM* | -12% | -12% | -19% | 32µM*
O=C(O)c1ccccc1Nc1ccc([N+](=O)[O-])c2nonc12 | ? | -31% | 0% | . | 19% | 40µM*
O=C(COc1ccc([N+](=O)[O-])cc1)Nc1ccc2c(c1)nc1n2CCOC1 | 16% | ? | 3µM* | . | ? | -5%
COc1ccc(N2CCN(CC(O)COc3cc(C)cc(C)c3)CC2)cc1 (stereo unspecified) | -16% | ? | 3% | . | 8% | 40µM*
O=C(O)[C@@H]1[C@H]2C[C@H]3c4[nH]c5ccccc5c4CCN3C[C@@H]2CC[C@@H]1O | -36% | 56µM* | -24% | -5% | -30% | ?
Cc1cc(C)nc(SCC(=O)Nc2ncccn2)n1 | . | . | . | -8% | . | -9%
Cc1cccc(C)c1NC(=O)C(c1ccccc1)N1CCN(C/C=C/c2ccccc2)CC1 (stereo unspecified) | . | . | -6% | . | . | .
Oc1ccc(-c2cn3c(n2)SCC3)cc1 | 1% | -28% | -10% | . | -6% | -11%
CCOC(=O)c1cc(-c2ccccc2)n(-c2cccc(C(=O)N(CC)c3ccccc3)c2)c1C | -10% | ? | . | . | -1% | 10µM*
O=C(CCSC1=NCCCN1)c1ccc(F)cc1 | ? | -15% | ? | . | 71µM* | .
CC1CCC2=C1C[C@H](C(C)(C)O)CC[C@@H]2C (stereo partly specified) | . | . | . | . | -17% | .
